PubChem BioAssay (NCI)
The panel holds about 83,000 compounds, 20% with a hit somewhere; the sample as a whole holds those more often.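 Activity criterion: percent growth below 10, measured after cells in 96-well plates were exposed to a single compound concentration for 48 hours.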 A number with no mark means an inactive call. The source made the active and inactive calls.

Experiments:
Test in all cases: NCI-60 one-dose screen, 48 h (100 = growth as untreated, 0 = no growth, -100 = all killed)
Settings in all cases: 10 µM unless noted
[1] = system: RPMI-8226 leukemia
[2] = system: OVCAR-8 ovarian
[3] = system: OVCAR-4 ovarian
[4] = system: SK-OV-3 ovarian
[5] = system: IGROV1 ovarian
[6] = system: OVCAR-3 ovarian
[7] = system: HS 578T breast
[8] = system: NCI/ADR-RES ovarian
[9] = system: OVCAR-5 ovarian

SMILES | growth [1] | growth [2] | growth [3] | growth [4] | growth [5] | growth [6] | growth [7] | growth [8] | growth [9]
CC(C)c1c(C(=O)c2ccccc2)c(-c2ccccc2)c(-c2ccc(F)cc2)n1CC[C@@H](O)C[C@@H](O)CC(=O)O | 67.1% | 49.6% | 87.5% | 84.5% | 39.5% | 83.9% | 17.1% | 48.9% | 
CC(C)C1=C[C@@]23CC[C@@H]4[C@](C)(CCC[C@@]4(C)C(=O)N4CCCNCC4)[C@H]2C[C@@H]1[C@H]1C(=O)CCC(=O)[C@H]13 | 100% | 96.6% | 98.8% | 107% |  | 115% | 106% | 94.9% | 97.9%
COc1ccc2c(c1)O/C(=C\c1cccc(OCC(=O)Nc3nc4c(s3)CCCC4)c1)C2=O | 49.6% | -23.4% (active) | 62.4% | 90.9% |  | 41.5% | 84% | -9.46% (active) | 103%
COc1cc(/C=C/C(=O)c2c(C)oc3nc[nH]c(=O)c23)cc(OC)c1OC | 61.9% | 79.5% | 74.9% | 98.7% | 75.4% | 77.8% | 84.3% | 82.1% | 96.5%
CC[C@H]1OC(=O)[C@H](C)[C@@H](O[C@H]2C[C@@](C)(OC)[C@@H](O)[C@H](C)O2)[C@H](C)[C@@H](O[C@@H]2O[C@H](C)C[C@H](N(C)C)[C@H]2O)[C@](C)(O)C[C@H](C)CN(C)[C@H](C)[C@@H](O)[C@]1(C)O | 107% | 115% | 108% | 97.4% |  | 96% | -29.8% (active) | 95.2% | 100%
COc1ccc(-c2nc3ccc(-c4nc5ccc(N6CCN(c7ccncc7)CC6)cc5[nH]4)cc3[nH]2)cc1OC | 53.5% | 34.6% | 26.5% | 73.6% | 65.2% | 4.61% (active) | 44.1% | 96.9% | 87.2%
C=C(C)[C@@H]1CC[C@]2(C(=O)OC)CC[C@]3(C)[C@H](CC[C@@H]4[C@@]5(C)C/C(=C/c6cccc(I)c6)C(=O)C(C)(C)[C@@H]5CC[C@]43C)[C@@H]12 | 95.7% | 101% | 107% | 93.9% |  | 119% | 88% | 94.1% | 98.7%
O=C(O)c1ccc(N=CC(=O)c2ccc(-c3ccccc3)cc2)cc1 | 90.3% | 98.7% | 101% | 110% | 102% | 119% | 88.9% | 94.9% | 92.6%
COc1cc2nc(N3CCCC3)nc(NCCc3ccccc3)c2cc1OC | -21.8% (active) | 65.6% | -2.44% (active) | 84.7% | 70.3% | 82.5% | 98.4% | 61.8% | 
Cc1ccc(NS(=O)(=O)c2ccc(-c3cnc(C4CC4)o3)cc2)cc1C | 12.4% | 28.2% | 43.2% | 30.7% | 29.5% | -1.67% (active) | 14.3% | -10.9% (active) | 37.6%
CSc1nc(NCCN2CCOCC2)c(C#N)c(-c2cccc([N+](=O)[O-])c2)n1 | 100% | 97.4% | 87.3% | 97.8% | 94.9% | 109% | 97.9% | 95.7% | 96.2%
CC(C)(O)c1cn(CCCCN2C(=O)C(=O)c3ccccc32)nn1 | 95.9% | 102% | 96.5% | 95.7% |  | 109% | 99.6% | 99.9% | 96.4%
COc1cc2nnc3c4cccnc4[nH]c3c2cc1OC |  | -15.2% (active) | 29.8% | 81.7% |  | 30.5% | 58.5% | 23.4% | 75%
C=CC(=O)Nc1cccc(-c2nc(SC)nc(NCc3ccccc3)c2C#N)c1 | 38.5% | 39.8% | 48.5% | 72.2% | 57.3% | 48.4% | 51.8% | 48.3% | 85.4%
COc1cc2nc(N3CCCC3)nc(NCC3CCCCC3)c2cc1OC | -38.2% (active) | 12.1% | 33.2% | 77.4% |  | 13.1% | -33.5% (active) | 35.3% | 
C=CC(=O)Nc1cccc(-c2nc(SC)nc(Nc3cccc(OC)c3)c2C#N)c1 | 40% | 42% | 62.5% | 73.5% | 65.9% | 52.1% | 49.3% | 49.2% | 103%
O=S(=O)(Nc1ccc(OC(F)F)cc1)c1ccc(-c2cnc(C3CC3)o2)cc1 | 52.8% | 78.4% | 52.3% | 83.4% | 64.8% | 71.5% | 75.5% | 41.5% | 
